{"source": "PubChem BioAssay AID588664", "about": "(The Scripps Research Institute Molecular Screening Center, 2011)", "note": "In all, about 360,000 compounds went through this assay and about 1,400 (0.39%) were called active. The entries come from a sample that favours actives as a whole. Values without a mark were called inactive. No stated cut-off is given here; in the data, active means inhibition above about 5% (passing the limit was not always enough); inactive means the rest.", "data": [{"biological_target": "Tyrosine-protein kinase ABL1 (Homo sapiens) + Ras and Rab interactor 1 (Homo sapiens) (UniProt P00519+Q13671)", "sequence (P00519 whole entry, looked up)": "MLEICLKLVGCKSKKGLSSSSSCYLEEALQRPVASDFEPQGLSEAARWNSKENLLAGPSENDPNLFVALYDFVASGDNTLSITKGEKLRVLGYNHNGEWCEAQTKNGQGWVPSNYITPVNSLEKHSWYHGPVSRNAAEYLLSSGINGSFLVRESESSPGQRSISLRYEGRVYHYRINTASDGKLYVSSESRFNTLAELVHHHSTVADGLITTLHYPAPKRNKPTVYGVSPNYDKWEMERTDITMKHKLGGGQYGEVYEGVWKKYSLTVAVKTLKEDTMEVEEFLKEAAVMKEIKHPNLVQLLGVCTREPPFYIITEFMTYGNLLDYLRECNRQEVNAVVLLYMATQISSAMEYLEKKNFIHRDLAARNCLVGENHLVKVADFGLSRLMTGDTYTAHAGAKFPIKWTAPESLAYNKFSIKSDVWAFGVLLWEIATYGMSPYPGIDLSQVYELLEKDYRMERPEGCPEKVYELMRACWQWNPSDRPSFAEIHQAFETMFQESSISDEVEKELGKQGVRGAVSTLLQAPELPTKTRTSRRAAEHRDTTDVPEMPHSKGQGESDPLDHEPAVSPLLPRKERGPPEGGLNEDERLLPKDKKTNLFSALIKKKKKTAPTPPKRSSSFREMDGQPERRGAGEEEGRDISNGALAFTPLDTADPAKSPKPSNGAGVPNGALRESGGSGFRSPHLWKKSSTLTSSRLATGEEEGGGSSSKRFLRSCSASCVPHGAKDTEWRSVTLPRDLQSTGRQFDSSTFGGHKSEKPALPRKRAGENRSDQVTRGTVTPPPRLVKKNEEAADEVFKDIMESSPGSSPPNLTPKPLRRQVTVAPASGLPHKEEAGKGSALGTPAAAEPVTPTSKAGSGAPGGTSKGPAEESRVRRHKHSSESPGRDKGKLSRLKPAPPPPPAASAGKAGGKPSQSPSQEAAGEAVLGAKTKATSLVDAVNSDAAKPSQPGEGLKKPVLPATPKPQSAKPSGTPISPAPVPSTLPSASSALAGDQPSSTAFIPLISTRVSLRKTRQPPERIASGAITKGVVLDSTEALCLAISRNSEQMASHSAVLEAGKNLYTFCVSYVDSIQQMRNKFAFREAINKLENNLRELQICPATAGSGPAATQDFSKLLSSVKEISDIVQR", "sequence (Q13671 whole entry, looked up)": "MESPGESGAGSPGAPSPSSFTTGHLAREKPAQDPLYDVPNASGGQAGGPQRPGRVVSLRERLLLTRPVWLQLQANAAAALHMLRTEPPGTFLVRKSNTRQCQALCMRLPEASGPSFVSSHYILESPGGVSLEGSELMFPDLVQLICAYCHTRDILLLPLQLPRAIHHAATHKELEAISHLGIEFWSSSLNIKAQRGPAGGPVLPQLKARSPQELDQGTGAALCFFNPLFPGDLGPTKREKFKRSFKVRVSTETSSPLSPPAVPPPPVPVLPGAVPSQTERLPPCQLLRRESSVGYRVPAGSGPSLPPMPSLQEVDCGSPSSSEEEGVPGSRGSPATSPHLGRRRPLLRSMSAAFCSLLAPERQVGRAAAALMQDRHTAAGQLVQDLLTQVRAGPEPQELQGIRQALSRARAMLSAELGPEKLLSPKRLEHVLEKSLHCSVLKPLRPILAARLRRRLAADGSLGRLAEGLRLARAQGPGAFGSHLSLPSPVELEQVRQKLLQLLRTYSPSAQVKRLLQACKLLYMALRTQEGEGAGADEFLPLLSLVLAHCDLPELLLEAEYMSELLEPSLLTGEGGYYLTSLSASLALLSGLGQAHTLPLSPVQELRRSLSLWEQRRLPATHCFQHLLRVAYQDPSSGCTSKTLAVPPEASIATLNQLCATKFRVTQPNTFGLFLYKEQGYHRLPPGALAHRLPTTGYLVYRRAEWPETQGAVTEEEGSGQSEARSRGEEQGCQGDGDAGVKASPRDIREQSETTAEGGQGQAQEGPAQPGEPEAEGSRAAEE", "test": "inhibitors of Rin1-Abl protein binding, primary screen, biochemical, TR-FRET (AID 588664)", "conditions": "at 7.35 µM, active compounds read high", "values": [{"compound": "COc1ccccc1C(=O)N1CCNC(=O)C1CC(=O)Nc1ccc(Cl)cc1", "note": "(stereo not drawn)", "inhibition": "4.11%"}, {"compound": "CN(C1CCS(=O)(=O)C1)S(=O)(=O)c1ccc2ccccc2c1", "note": "(stereo not drawn)", "inhibition": "0.18%"}, {"compound": "CCCC(=O)C1=C(N(C)c2ccccc2)CC(C)(C)C(C(=O)OC)C1=O", "note": "(stereo not drawn)", "inhibition": "0.08%"}, {"compound": "CCCn1c(N)c(C(=O)CSc2nnc(Cc3cccs3)n2C2CC2)c(=O)[nH]c1=O", "inhibition": "2.22%"}, {"compound": "CCOC(=O)N1CCN(C(=O)c2cn(C)c3ccc(S(=O)(=O)N(CC)CC)cc3c2=O)CC1", "inhibition": "-0.08%"}, {"compound": "CC(=O)NC(c1cccs1)c1cc(Br)c2cccnc2c1O", "note": "(stereo not drawn)", "inhibition": "14.8% (active)"}, {"compound": "C#CCN(N(C)c1ncc(C(F)(F)F)cc1Cl)S(=O)(=O)c1ccc2ccccc2c1", "inhibition": "0.28%"}, {"compound": "NC1=CC(=O)C(=O)c2cccnc21", "inhibition": "17.2% (active)"}, {"compound": "O=C(Cn1cnc2cc([N+](=O)[O-])ccc2c1=O)NC(=O)NCc1ccccc1", "inhibition": "-4.46%"}, {"compound": "CCOc1ccc(S(=O)(=O)N2CCCCC2)cc1NC(=O)CN1CCCC1c1cccs1", "note": "(stereo not drawn)", "inhibition": "8.67% (active)"}, {"compound": "COc1ccc(OCCn2ccnc2C)cc1", "inhibition": "1.4%"}, {"compound": "O=Nc1c(O)cc(O)c2ccccc12", "inhibition": "12.5% (active)"}, {"compound": "CN(CC(=O)Nc1ccc(F)cc1)CC(=O)Nc1ccc(Cl)c(S(=O)(=O)N2CCOCC2)c1", "inhibition": "5.07% (active)"}, {"compound": "C/C=C/C(=O)Nc1nnc(C(C)C)s1", "inhibition": "-0.75%"}, {"compound": "O=C(CSc1nc(C2CC2)nc2ccccc12)Nc1cccc(O)c1", "inhibition": "-0.76%"}, {"compound": "CC(C)Cn1c(N2CCN(C(=O)/C=C/c3ccccc3)CC2)nc2ccccc21", "inhibition": "0.97%"}, {"compound": "Cc1nn(Cc2ccccc2)c(C)c1C(=O)N1CCN(CC(=O)Nc2ccccc2Cl)CC1", "inhibition": "2.44%"}, {"compound": "O=C(NCCc1ccc(C(F)(F)F)cc1)c1ccc2c(c1)OCO2", "inhibition": "-1%"}, {"compound": "O=C(O)CC1S/C(=N\\N=C/c2ccccc2O)N(c2ccc(O)cc2)C1=O", "note": "(stereo not drawn)", "inhibition": "1.65%"}, {"compound": "Cc1nc(CN2CCN(C(=O)CCc3nnc(Cc4c[nH]c5ccccc45)o3)CC2)cs1", "inhibition": "-2.84%"}, {"compound": "C[C@H](CO)N1C[C@H](C)[C@@H](CN(C)C(=O)C2CCCCC2)OCc2cnnn2CCCC1=O", "inhibition": "-1.65%"}, {"compound": "CC(C)CNC(=O)CC(c1ccccc1)c1c(O)ccc2ccccc12", "note": "(stereo not drawn)", "inhibition": "-0.65%"}, {"compound": "Nc1nc2cc(Cl)ccc2n1N", "inhibition": "-1.62%"}, {"compound": "C=CCn1cc(C(=O)NCc2ccc(Cl)cc2)c(=O)c2cc(S(=O)(=O)N(CC)CC)ccc21", "inhibition": "6.23% (active)"}, {"compound": "OCC[C@H]1C[C@@H](O)[C@H](O)[C@@]2(OCCc3ccccc32)O1", "inhibition": "1.02%"}, {"compound": "O=C(C1CCCN(S(=O)(=O)c2ccc([N+](=O)[O-])cc2)C1)N1CCCCC1", "note": "(stereo not drawn)", "inhibition": "1.73%"}, {"compound": "C=CCn1c2ccccc2c2nnc(SCc3[nH]c(=O)[nH]c3C(=O)CCCCC(=O)OCC)nc21", "inhibition": "59.4% (active)"}, {"compound": "CS(=O)(=O)N1CCN(C(=O)CSc2ccccc2)CC1", "inhibition": "2.46%"}, {"compound": "Cc1ccc(C(NC(=O)C2CCN(CCOc3ccc(Cl)cc3Cl)CC2)c2ccccn2)cc1", "note": "(stereo not drawn)", "inhibition": "9.27% (active)"}, {"compound": "COCCNC(=O)COc1ccc(N(C)S(=O)(=O)c2ccc3ccccc3c2)cc1", "inhibition": "1.04%"}, {"compound": "Cc1ccccc1N1CCN(CC(=O)NCc2ccc(Cl)cc2)CC1", "inhibition": "1.14%"}, {"compound": "CN(C)c1ccc(N/C=C/C(=O)C(F)(F)F)cc1", "inhibition": "7.5% (active)"}, {"compound": "CCOCCCNC(=O)C(NC(=O)Cc1c[nH]c2ccccc12)c1ccc(OC)cc1", "note": "(stereo not drawn)", "inhibition": "-1.97%"}, {"compound": "CCc1ccc(CN(C)C(C)C(=O)Nc2ccc(S(=O)(=O)N3CCCC3)cc2)cc1", "note": "(stereo not drawn)", "inhibition": "12.4% (active)"}, {"compound": "O=C(O)/C(=C/c1cccnc1)NC(=O)c1ccccc1", "inhibition": "-1.66%"}, {"compound": "CN(Cc1c(F)cccc1Cl)C(=O)CNC(=O)c1ccc2c(c1)OCO2", "inhibition": "34.7% (active)"}, {"compound": "Cc1ccc(C(=O)CSc2nc3ccccc3c(=O)n2N)o1", "inhibition": "-0.26%"}, {"compound": "COc1ccc(NC(=O)C2CCC(CNS(=O)(=O)c3csc(C(N)=O)c3)CC2)cc1OC", "note": "(stereo not drawn)", "inhibition": "-0.76%"}, {"compound": "Cc1ccc(CN2CCN(Cc3ccccc3-c3ccco3)CC2CCO)o1", "note": "(stereo not drawn)", "inhibition": "-0.29%"}, {"compound": "CCCCC(=O)NC(c1ccc(OC)c(OC)c1)c1ccc2cccnc2c1O", "note": "(stereo not drawn)", "inhibition": "-0.15%"}, {"compound": "COc1ccc(N2C(=O)C3CCCN3C2c2cccs2)cc1", "note": "(stereo not drawn)", "inhibition": "7.79% (active)"}, {"compound": "CSc1ncnc2c1ncn2CCCNCc1ccco1", "inhibition": "-1.36%"}, {"compound": "NC(=O)C1CCN(C(=O)c2cn(-c3ccccc3)nc2-c2cccnc2)CC1", "inhibition": "2.02%"}, {"compound": "COc1ccc(CCC(=O)Nc2ccc(Cl)c(S(=O)(=O)N3CCOCC3)c2)cc1OC", "inhibition": "0.12%"}, {"compound": "Nc1ncnc2c1ncn2[C@@H]1O[C@H](CNS(=O)(=O)c2ccc(-c3ccno3)s2)[C@@H](O)[C@H]1O", "inhibition": "-1.25%"}, {"compound": "O=S1(=O)CC(N2CCN(c3ccccn3)CC2)CN1Cc1ccc(F)cc1", "note": "(stereo not drawn)", "inhibition": "1.04%"}, {"compound": "C=CCN(C(=O)Cn1ncc2c1-c1cc(C)ccc1OC2)c1ccccc1", "inhibition": "2.13%"}, {"compound": "C#CCOCCOCCOCCNc1nc(N2CCN(C(=O)[C@H](Cc3ccc(O)cc3)n3cc(C(N)CC(C)C)nn3)CC2)nc(N2CCN(C(=O)[C@H](CCC(=O)O)n3cc(C(N)[C@H](C)CC)nn3)CC2)n1", "note": "(stereo partly drawn)", "inhibition": "2.63%"}, {"compound": "Oc1ccc2ccc3cccc[n+]3c2c1", "inhibition": "-21.5%"}, {"compound": "CCc1ccc(CNC(=O)C2CCCN(c3nc4ccccc4o3)C2)cc1", "note": "(stereo not drawn)", "inhibition": "1.27%"}, {"compound": "CCOc1ccccc1NC(=O)COc1ccc(S(=O)(=O)N2CCCC2)cc1", "inhibition": "2.38%"}, {"compound": "COc1ccc(N2C(=O)C3CCCN3C2c2cc(OC)c(OC)cc2OC)cc1", "note": "(stereo not drawn)", "inhibition": "-1.54%"}, {"compound": "C#CCOCCOCCOCCNc1nc(N2CCN(C(=O)C(Cc3ccc(O)cc3)n3cc(C(N)CC(C)C)nn3)CC2)nc(N2CCN(C(=O)C(Cc3ccc(O)cc3)n3cc(C(N)C(C)CC)nn3)CC2)n1", "note": "(stereo not drawn)", "inhibition": "14.3% (active)"}, {"compound": "CN(C)S(=O)(=O)c1ccc(N2CCCC2)c(C(=O)Nc2cccc(F)c2)c1", "inhibition": "7.03%"}, {"compound": "CCOc1ccc(CNC(=O)C2CCCN(c3nnc(C)c4c(C)n(-c5ccccc5)nc34)C2)cc1", "note": "(stereo not drawn)", "inhibition": "20.2% (active)"}, {"compound": "COc1ccc([N+](=O)[O-])cc1NC(=O)COC(=O)/C=C/c1ccco1", "inhibition": "-3.75%"}, {"compound": "Fc1ccc(-c2ccc(CNCc3ccccn3)o2)cc1Cl", "inhibition": "-2.17%"}, {"compound": "COc1ccc(NC(=O)CSc2nnc(-c3ccccc3F)n2C2CC2)cc1S(N)(=O)=O", "inhibition": "-3.31%"}, {"compound": "CN(C(=O)c1cccc(NC(=O)Cc2ccc(NC(=O)C3CCN(C(=O)C4CCCCC4)CC3)cc2)c1)C1CCC1", "inhibition": "0.86%"}, {"compound": "CNS(=O)(=O)c1ccc(NC(=O)Nc2ccc3c(c2)OCO3)cc1", "inhibition": "-0.38%"}, {"compound": "CN(C(=O)c1ccc(NC(=O)Cc2cccc(NC(=O)C3CCN(C(=O)c4ccccc4)CC3)c2)cc1)C1CC1", "inhibition": "16.1% (active)"}, {"compound": "CCNS(=O)(=O)c1ccc(NC(=O)c2cncc(Br)c2)cc1", "inhibition": "-2.97%"}, {"compound": "Cc1ccc(NC(=O)OCCNC(=O)c2ccncc2)cc1", "inhibition": "1.62%"}, {"compound": "CCCn1c(N)c(C(=O)CSc2nnc3n2CCCCC3)c(=O)[nH]c1=O", "inhibition": "6.59%"}, {"compound": "O=C(COc1ccc([N+](=O)[O-])cc1)Nc1cccc(C(=O)Nc2ccccc2C(=O)O)c1", "inhibition": "2.02%"}, {"compound": "O=c1c2c(nc3n1CCCCC3)sc1c(O)cccc12", "inhibition": "12.3% (active)"}, {"compound": "Cc1c(CC(=O)N2CCN(C(=O)C3COc4ccccc4O3)CC2)c(=O)oc2c(O)c(O)ccc12", "note": "(stereo not drawn)", "inhibition": "9.84% (active)"}, {"compound": "CCN(CC)S(=O)(=O)c1ccc(N(C)Cc2ccc(C(F)(F)F)cc2)nc1", "inhibition": "0.97%"}, {"compound": "Cc1ccccc1-c1ccc2c(c1)O[C@@H](CN(C)Cc1ccc(C(=O)O)cc1)[C@@H](C)CN([C@H](C)CO)S2(=O)=O", "inhibition": "1.11%"}, {"compound": "CCOC(=O)C(CCOc1cccc(CC)c1)C(=O)OCC", "inhibition": "0.47%"}, {"compound": "COc1ccc(Cl)cc1-n1c(=S)sc2c(=O)n(-c3ccc(F)cc3)c(SCC(=O)O)nc21", "inhibition": "3.75%"}, {"compound": "CC(NS(=O)(=O)c1ccc(OCC(=O)N2CCCC2)cc1)c1ccccc1", "note": "(stereo not drawn)", "inhibition": "1.07%"}, {"compound": "O=c1cc(CO)oc(CN2CCC(Cc3ccccc3)CC2)c1O", "inhibition": "30.9% (active)"}, {"compound": "Cc1ccccc1CN1C[C@@H]2C[C@@H](c3cn(C)nc3-c3ccccc3)N3CCC[C@@]23C1=O", "inhibition": "-1.71%"}, {"compound": "COC(=O)C1=C(N)Oc2c(oc(CO)cc2=O)C1c1c(F)cccc1Cl", "note": "(stereo not drawn)", "inhibition": "1.15%"}, {"compound": "CCCCN(CC)CCNC(=O)c1[nH]c(C)c(C(C)=O)c1C", "inhibition": "6.51%"}, {"compound": "O=C(COc1ccc(S(=O)(=O)NCCc2ccccc2)cc1)N1CCCC1", "inhibition": "7.8% (active)"}, {"compound": "COc1ccc(C(CNC(=O)c2cc3c(s2)CCCC3)N2CCOCC2)cc1", "note": "(stereo not drawn)", "inhibition": "-1.94%"}, {"compound": "CNC(=S)NNC(=O)c1ccc(N(C)C)cc1", "inhibition": "0.47%"}, {"compound": "CC(C)(C)c1ccc(Cn2nnc3c(=O)[nH]c(C4CCCN(C(=O)c5ccco5)C4)nc32)cc1", "note": "(stereo not drawn)", "inhibition": "0.48%"}, {"compound": "CCN1CCN(c2cc3nc(C)n(Cc4ccccc4)c(=O)c3cc2NC(=O)c2ccccc2F)CC1", "inhibition": "-0.45%"}, {"compound": "CN(C(=O)c1cccc(NC(=O)Cc2cccc(NC(=O)C3CCCN(C(=O)C4CC4)C3)c2)c1)C1CCC1", "note": "(stereo not drawn)", "inhibition": "1.65%"}, {"compound": "CCOc1ccc(NC(=O)CC2NCCNC2=O)cc1", "note": "(stereo not drawn)", "inhibition": "0.97%"}, {"compound": "O=C(CSCc1ccc([N+](=O)[O-])cc1)Nc1cccc(C(=O)Nc2ccccc2C(=O)O)c1", "inhibition": "11.8% (active)"}, {"compound": "Cc1cnc(C)c(N2CCN(C(=O)C3CCC(=O)N(CCc4cccc(F)c4)C3)CC2)n1", "note": "(stereo not drawn)", "inhibition": "-0.04%"}, {"compound": "Cc1cc(C)n(CCNCc2c(C(=O)N3C[C@@H](C)O[C@@H](C)C3)nc3ccc(Cl)cn23)n1", "inhibition": "5.28%"}, {"compound": "O=[N+]([O-])c1cc(C(F)(F)F)ccc1NCCc1ccncc1", "inhibition": "-3.62%"}, {"compound": "N#Cc1ccccc1NC(=O)COc1c(Br)cc(Br)c2cccnc12", "inhibition": "-0.22%"}]}]}
